# Measured values published in the supplement of paper PMC8975748.
# Structures can show the parent of a compound that is named as a salt.
# Test system: Saccharomyces cerevisiae BY4741 SeMeCo community
# Assay: z-score of subpopulation abundance vs DMSO median, subpopulation auxotrophic for HU; higher = larger share of this subpopulation than in DMSO controls
# Conditions: 10 µM; 24 h; SM minimal medium; subpopulation (auxotrophy): HU
# Experimental: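 Fluorescent four-plasmid SeMeCo (self-establishing metabolically cooperating S. cerevisiae BY4741 community; plasmids pH-mRuby2, pL-mWasabi, pU-eCFP, pM-TagRFP657) was grown 24 h in minimal SM medium with each Selleck FDA-approved drug at 10 µM in 384-well plates. Cells were fixed and imaged by high-content confocal microscopy. For each auxotrophic subpopulation (and the prototroph), a z-score gives the deviation from the DMSO vehicle-control population median.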
row,SMILES,z-score of subpopulation abundance
1,C#C[C@]1(OC(C)=O)CC[C@H]2[C@@H]3CCC4=C[C@@H](OC(C)=O)CC[C@@H]4[C@H]3CC[C@@]21C [Ethynodiol diacetate],-0.23
2,CCN(CC)CC#CCOC(=O)C(O)(c1ccccc1)C1CCCCC1 (stereo not given) [Oxybutynin chloride],-0.4
3,N=C(N)NC(=O)c1nc(Cl)c(N)nc1N [Amiloride HCl dihydrate],-2.8
4,N#Cc1ccc2[nH]cc(CCCCN3CCN(c4ccc5oc(C(N)=O)cc5c4)CC3)c2c1 [Vilazodone HCl],0.14
5,O=c1[nH]c2ccccc2n1CCN1CCN(c2cccc(C(F)(F)F)c2)CC1 [Flibanserin],-0.17
6,C[C@]12CCC3=C4CCC(=O)C=C4CC[C@H]3[C@@H]1CC[C@@]2(O)CC#N [Dienogest],-0.02
7,CC1(C)S[C@@H]2[C@H](NC(=O)[C@H](N)c3ccc(O)cc3)C(=O)N2[C@H]1C(=O)O [Amoxicillin Sodium],-0.71
8,Nc1nnc(-c2cccc(Cl)c2Cl)c(N)n1 [Lamotrigine],-0.39
9,CCCCCCCCCCCCCCCCCCOP(=O)([O-])OC1CC[N+](C)(C)CC1 [Perifosine (KRX-0401)],8.89
10,Cc1c(C)c2c(c(C)c1O)CCC(C)(CCCC(C)CCCC(C)CCCC(C)C)O2 (stereo not given) [Vitamin E],0.51
11,CCN1CCN(c2cc3c(cc2F)c(=O)c(C(=O)O)cn3C2CC2)CC1 [Enrofloxacin],0.07
12,CC[N+](CC)(CC)CC [Tetraethylammonium bromide],-0.09
13,O=C(O)CCC(=O)Nc1ccc(S(=O)(=O)Nc2nccs2)cc1 [Succinylsulfathiazole],-0.31
14,Cc1ccc(-c2cc(C(F)(F)F)nn2-c2ccc(S(N)(=O)=O)cc2)cc1 [Celecoxib],-0.62
15,CC(C)[C@H]1CC[C@H](C(=O)N[C@H](Cc2ccccc2)C(=O)O)CC1 [Nateglinide],0.06
16,O=C1C(N(CO)C(=O)NCO)N(CO)C(=O)N1CO (stereo not given) [Diazolidinyl urea],-0.75
17,CCCCNC(=O)NS(=O)(=O)c1ccc(C)cc1 [Tolbutamide],-0.31
18,COc1cc(O)c(C(=O)Nc2nc(C(=O)NCCN(C(C)C)C(C)C)cs2)cc1OC [Acotiamide],-0.06
19,CC(C)C(=O)Oc1ccc(CO)cc1[C@H](CCN(C(C)C)C(C)C)c1ccccc1 [Fesoterodine Fumarate],-0.72
20,CO[C@@]1(NC(=O)C(C(=O)O)c2ccc(O)cc2)C(=O)N2C(C(=O)O)=C(CSc3nnnn3C)CO[C@@H]21 (stereo not given in full) [Latamoxef sodium],0

row,SMILES,z-score of subpopulation abundance
1,CC[C@H]1OC(=O)C[C@@H](O)[C@H](C)[C@@H](O[C@@H]2O[C@H](C)[C@@H](O)[C@H](N(C)C)[C@H]2O)[C@@H](CCN2C[C@H](C)C[C@H](C)C2)C[C@@H](C)C(=O)/C=C/C(C)=C/[C@@H]1CO[C@@H]1O[C@H](C)[C@@H](O)[C@@H](OC)[C@H]1OC [Tilmicosin],1.52
2,CC1CCc2c(N3CCC(O)CC3)c(F)cc3c(=O)c(C(=O)O)cn1c23 (stereo not given) [Nadifloxacin],0.43
3,CCC(=O)O[C@@H]1CC(=O)O[C@H](C)C/C=C/C=C/[C@H](O)[C@H](C)C[C@H](CC=O)[C@H](O[C@@H]2O[C@H](C)[C@@H](O[C@H]3C[C@@](C)(O)[C@@H](OC(=O)CC)[C@H](C)O3)[C@H](N(C)C)[C@H]2O)[C@H]1OC [Midecamycin],0.44
4,CN1CCN(c2c(F)cc3c(=O)c(C(=O)O)cn4c3c2OCN4C)CC1 [Marbofloxacin],-0.06
5,NC[C@H]1O[C@H](O[C@H]2[C@H](O)[C@@H](O[C@H]3O[C@H](CO)[C@@H](O)[C@H](N)[C@H]3O)[C@H](N)C[C@@H]2N)[C@H](O)[C@@H](O)[C@@H]1O [Kanamycin sulfate],-0.5
6,c1ccc(-c2ccc(C(c3ccccc3)n3ccnc3)cc2)cc1 (stereo not given) [Bifonazole],1.01
7,CCNC(=O)[C@@H]1CCCN1C(=O)[C@H](CCCNC(=N)N)NC(=O)[C@H](CC(C)C)NC(=O)[C@@H](CC(C)C)NC(=O)[C@H](Cc1ccc(O)cc1)NC(=O)[C@H](CO)NC(=O)[C@H](Cc1c[nH]c2ccccc12)NC(=O)[C@H](Cc1c[nH]cn1)NC(=O)[C@@H]1CCC(=O)N1 [Leuprolide Acetate],1.03
8,NC[C@@H]1O[C@H](O[C@H]2[C@@H](O)[C@H](O[C@@H]3[C@@H](O)[C@H](N)C[C@H](N)[C@H]3O[C@H]3O[C@H](CO)[C@@H](O)[C@H](O)[C@H]3N)O[C@@H]2CO)[C@H](N)[C@@H](O)[C@@H]1O [Paromomycin Sulfate],-0.92
9,CC(=O)OCC1=C(C(=O)O)N2C(=O)[C@@H](NC(=O)CSc3ccncc3)[C@H]2SC1 [Cephapirin Benzathine],1.01
10,CN[C@H](CC(C)C)C(=O)N[C@H]1C(=O)N[C@@H](CC(N)=O)C(=O)N[C@H]2C(=O)N[C@H]3C(=O)N[C@H](C(=O)N[C@H](C(=O)O)c4cc(O)cc(O)c4-c4cc3ccc4O)[C@H](O)c3ccc(c(Cl)c3)Oc3cc2cc(c3O[C@@H]2O[C@H](CO)[C@@H](O)[C@H](O)[C@H]2O[C@H]2C[C@](C)(N)[C@H](O)[C@H](C)O2)Oc2ccc(cc2Cl)[C@H]1O [Vancomycin],-0.91
11,CCCCOc1ccc(CC(=O)NO)cc1 [Bufexamac],0.4
12,C[C@@H](O)[C@H]1C(=O)N2C(C(=O)O)=C([C@H]3CCCO3)S[C@H]12 [Faropenem Sodium],0.81
13,CN(C)CCCC1(c2ccc(F)cc2)OCc2cc(C#N)ccc21 (stereo not given) [Citalopram HBr],0.64
14,CCn1cc(C(=O)O)c(=O)c2cc(F)c(N3CCNC(C)C3)c(F)c21 (stereo not given) [Lomefloxacin HCl],0.12
15,CC1(C)S[C@@H]2[C@H](NC(=O)Cc3ccccc3)C(=O)N2[C@H]1C(=O)O [Benzathine penicilline],0.01
16,O=C(c1ccccc1)c1ccc2n1CCC2C(=O)O (stereo not given) [Ketorolac tromethamine salt],-0.79
17,CC1(C)S[C@@H]2[C@H](NC(=O)Cc3ccccc3)C(=O)N2[C@H]1C(=O)O.CCN(CC)CCOC(=O)c1ccc(N)cc1 [Penicillin G Procaine],0.54
18,CC[N+](C)(C)c1cccc(O)c1 [Edrophonium chloride],-0.07
19,O=C(Cn1ccnc1[N+](=O)[O-])NCc1ccccc1 [Benznidazole],-0.83
20,CC(=O)N1CCN(c2ccc(OCC3COC(Cn4ccnc4)(c4ccc(Cl)cc4Cl)O3)cc2)CC1 (stereo not given) [Ketoconazole],-0.29
